Screening results (PubChem BioAssay)
Mtb betalactam: beta-lactam sensitization of Mtb H37Rv, H37Rv | actives 0.27% (n = 330,000) | M. tuberculosis H37Rv growth with meropenem, percent inhibition | AID 434955, 2010 | inhibition, % at 25 µM; call rule not given here;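 also: growth measured after seven days incubation then overnight dye step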
MazEF act: activators of E. coli MazEF toxin-antitoxin RNase, primary screen, biochemical, fluorescence, uHTS; FAM/BHQ RNA-DNA oligo cleavage fluorescence, 5 h; activation, % at 20 µM; actives 0.32% (n = 350,000); AID 504720, 2011; in the data active = activation above about 50%
Target sequence (P0AE70 whole entry, looked up): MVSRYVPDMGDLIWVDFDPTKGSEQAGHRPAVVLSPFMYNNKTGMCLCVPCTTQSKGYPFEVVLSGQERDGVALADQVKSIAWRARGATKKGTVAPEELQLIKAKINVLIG
FBA Mtb inh: Mtb FBA enzyme inhibitors, primary screen, biochemical, fluorescence, strain H37Rv. Fructose-bisphosphate aldolase (Mycobacterium tuberculosis (strain ATCC 25618 / H37Rv)), …. purified M. tuberculosis FBA, fluorescence read-out. inhibition, % at 1 µM. actives 2.3% (n = 360,000). AID 588726, 2011; in the data active = inhibition above about 27%
Target sequence (P9WQA3 whole entry, looked up): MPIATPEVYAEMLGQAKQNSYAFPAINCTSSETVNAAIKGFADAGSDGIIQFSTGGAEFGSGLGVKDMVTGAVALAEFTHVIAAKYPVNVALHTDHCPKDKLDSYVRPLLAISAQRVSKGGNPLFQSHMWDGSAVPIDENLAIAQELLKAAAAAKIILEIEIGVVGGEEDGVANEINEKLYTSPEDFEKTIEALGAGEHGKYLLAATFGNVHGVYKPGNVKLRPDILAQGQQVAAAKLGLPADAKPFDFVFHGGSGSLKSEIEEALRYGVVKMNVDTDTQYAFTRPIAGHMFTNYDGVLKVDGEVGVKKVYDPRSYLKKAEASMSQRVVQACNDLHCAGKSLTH
GDH-TPI counter: GDH-TPI coupling enzyme inhibitors, primary screen, artefact control for M. tuberculosis FBA inhibitor project, biochemical, absorbance, full deck | AID 588335, 2011 | actives 1.2% (n = 360,000) | GDH-TPI coupled enzyme counterscreen, NADH absorbance | inhibition, % at 4.8 µM
CCHF vOTU inh: CCHFV vOTU protease inhibitors, primary screen, biochemical, Pep-AMC substrate, fluorescence. inhibition, % at 11.5 µM. actives 0.55% (n = 370,000). AID 651958, 2012
Large screens that a line does not name were inactive. Only some compounds are listed: those with a hit (about 4% of all), similar ones and a draw of the others. Rule as the data show it, unless noted: active = inhibition above about 30%; inactive = the rest.

COc1cccc2sc(Nc3nc(-c4ccncc4)cs3)nc12	GDH-TPI counter 38
CC(=O)NC(Cc1ccccc1)C(=O)N1CCN(C(=O)c2ccco2)CC1 (stereo not given)	none (no result: CCHF vOTU inh)
COCc1nc(-c2ccc(-c3ccc(OC)cc3)nc2OC)no1	FBA Mtb inh active
CC1=C(C#N)C(=O)NC(=O)/C1=C/c1ccc(-c2ccc(S(N)(=O)=O)cc2)o1	none
CC(CC(=O)c1ccccc1)=NCC(O)CN=C(C)CC(=O)c1ccccc1 (stereo not given)	GDH-TPI counter 55 (no result: Mtb betalactam)
COc1ccccc1OCCN1C(=O)S/C(=C\c2ccco2)C1=O	GDH-TPI counter 34.3
COCCN1C(=O)C(=O)/C(=C(/O)c2ccc(S(=O)(=O)N3CCOCC3)cc2)C1c1ccc(O)cc1 (stereo not given)	GDH-TPI counter 33
Cc1cc(NS(=O)(=O)c2ccc(NC(=O)CSc3nnc(-c4ccco4)n3-c3ccc(Cl)cc3)cc2)nc(C)n1	none (no result: Mtb betalactam, MazEF act, FBA Mtb inh, GDH-TPI counter)
C#CCSc1nnc(-c2c[nH]c3ccccc23)n1C	none
Cc1cc(N2CCOCC2)nc2ccc(NC(=O)CCC(=O)N3CCC(C)CC3)cc12	Mtb betalactam inconclusive, FBA Mtb inh 54
COc1ccc(CCn2c(=N)c(C(=O)NC3CCCC3)cc3c(=O)n4cccc(C)c4nc32)cc1	none
C=CCOc1ccc(/C=N/NC(=O)c2cc3c(OC)cc(OC)cc3[nH]2)cc1	GDH-TPI counter 31.7
COc1ccc(C(=O)Nc2cccc(/C=C(\CCC(=O)O)c3nc4ccccc4s3)c2)cc1	GDH-TPI counter 32
CCCC(=O)Nc1ccc2oc(-c3ccc(OC)c(Br)c3)nc2c1	FBA Mtb inh 125
COCc1cc(C)nc2sc(C(=O)Nc3ccc(C(=O)OC)cc3)c(N)c12	none
CCC(C)Nc1cc(C)c(C#N)c2nc3ccccc3n12 (stereo not given)	FBA Mtb inh active
Cc1cc(-c2nc3cccnc3s2)ccc1NS(=O)(=O)c1ccc2c(c1)OCCO2	FBA Mtb inh active
CCC(C)Sc1cc(C)c(C#N)c2nc3ccccc3n12 (stereo not given)	none
CCNc1nc(N)c(C(=C(C#N)C#N)c2ccccc2)s1	FBA Mtb inh 167
C=CC[C@@]1(c2ccccc2)Oc2ccccc2-c2nc3ccccc3nc21	none (no result: Mtb betalactam, MazEF act, FBA Mtb inh, GDH-TPI counter)
Cc1ccc2oc(-c3cccc(NC(=O)c4ccc(Br)o4)c3C)nc2c1	none
COc1ccc(-n2c(SCC(=O)Nc3cc(C)c(NC(=O)c4ccccc4)cc3OC)nnc2-c2ccccc2F)cc1	none (no result: Mtb betalactam, MazEF act, FBA Mtb inh, GDH-TPI counter)
COc1ccc(S[C@]2(C(=O)N3CCCC3)CC(=O)N(S(=O)(=O)c3ccc(F)cc3)[C@@H]2c2ccc(OC)cc2)cc1	none (no result: Mtb betalactam, MazEF act, FBA Mtb inh, GDH-TPI counter)
Cc1cc(OCC(=O)N2CCC(C(=O)O)(c3ccccc3)CC2)c2c(C)c(C)c(=O)oc2c1	FBA Mtb inh 64
COc1ccc(-c2c(NC(=O)c3ccco3)oc3ccccc3c2=O)cc1	GDH-TPI counter 40.2
C[C@@H]1CCCN1c1cccc2c1S(=O)(=O)N(C1CC1)CCCO2	none (no result: Mtb betalactam, MazEF act, FBA Mtb inh, GDH-TPI counter)
CC(=O)Cc1nsc(NC(=O)c2ccc(-c3cc(Cl)ccc3Cl)o2)n1	GDH-TPI counter 46
O=C(Cn1cc(COc2cccc([N+](=O)[O-])c2)nn1)c1ccc(O)cc1	none (no result: Mtb betalactam)
O=C(CC(SCCO)c1ccc([N+](=O)[O-])cc1)c1ccco1 (stereo not given)	GDH-TPI counter 31
CCC(NC(=O)OCc1ccccc1)C(=O)Oc1ccc2ccc(=O)oc2c1 (stereo not given)	FBA Mtb inh active
CCCc1cc(=O)oc2c(CN3CCN(C)CC3)c(O)c(Cl)cc12	none (no result: FBA Mtb inh)
Oc1c(C(Nc2nccs2)c2ccc(C(F)(F)F)cc2)ccc2cccnc12 (stereo not given)	FBA Mtb inh 123.6 (no result: Mtb betalactam)
O=C(OCc1ccccc1)N1CCC2CC1c1cc(-c3cc4ccccc4o3)ccc12 (stereo not given)	none (no result: Mtb betalactam)
O=c1c(O[C@@H]2O[C@H](CO)[C@@H](O)[C@H](O)[C@H]2O)c(-c2ccc(O)cc2)oc2cc(O)cc(O)c12	GDH-TPI counter 37 (no result: CCHF vOTU inh)
C/C(=N\Nc1ccc2nncn2n1)c1cccs1	GDH-TPI counter 35
Cn1c(CO)nc2cc(N)ccc21	none
O=C(CNc1ccccc1)N/N=C/c1ccc2c(c1)OCO2	none
Cc1ccc(-c2nc(C#N)c(N3CCCCC3)o2)cc1	FBA Mtb inh 137.1
